# In PubChem BioAssay:
# Active and inactive are the calls of the source.
# Legend:
# [1] = binders of probe aFSTL3 on microarray, primary screen, stem cell growth factor project, biochemical, small-molecule microarray, fluorescence 635/667 (AID 1064); conditions: higher = more signal;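 further: measures binding of the biotinylated anti-FSTL3 antibody to printed compounds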
# [2] = binders from COS7 lysate, DM2A8 probe, primary screen, torsin A project, cell lysate, small-molecule microarray, fluorescence 635/667 (AID 1065); conditions: higher = more signal, COS7 lysate expressing mutant human TOR1A
# [3] = binders of probe aFGF2 on microarray, primary screen, stem cell growth factor project, biochemical, small-molecule microarray, fluorescence 635/667 (AID 1067); conditions: higher = more signal;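 further: measures binding of biotinylated aFGF2 protein to printed compounds on slides; z-score merges feature fluorescence and signal-to-noise across triplicate slides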
# [4] = binders of probe aFGF10 on microarray, primary screen, stem cell growth factor project, biochemical, small-molecule microarray, fluorescence 635/667 (AID 1071); conditions: higher = more signal;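 further: score merges 667 nm spot intensity and signal to noise from triplicate slides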
# [5] = target: Neurogenic locus notch homolog protein 2 (Homo sapiens) (UniProt Q04721); assay: Notch2 binders on small-molecule microarrays, primary screen, biochemical, small-molecule microarray, 635 nm fluorescence, stem cell growth factors (AID 1073); conditions: Notch2 binding, higher = more signal
# [6] = target: Pro-neuregulin-1, membrane-bound isoform (Homo sapiens) (UniProt Q02297); assay: NRG1 binders on small-molecule microarrays, primary screen, psychiatric disease protein project, biochemical, small-molecule microarray, fluorescence 635/667 (AID 1075); conditions: NRG1 binding, 635 nm fluorescence, higher = more signal;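 further: score combines 667 nm spot fluorescence with signal to noise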
# [7] = test system: Neuregulin-1 EGF-like domain; assay: binders of neuregulin-1 EGF-like domain, primary screen, biochemical, small-molecule microarray, 635 nm fluorescence (AID 1081); conditions: small-molecule microarray binding, higher = more signal;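 further: binding of the protein to compounds printed on small-molecule microarray slides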
# [8] = FRG1 promoter luciferase signal modulators, primary screen, FRG1 inhibition for FSHD, cell-based, C2C12 myotubes, firefly/Renilla luciferase, luminescence (AID 1084); conditions: higher = more signal, called active from +8 up or from −8 down
# [9] = binders of probe aFST on microarray, primary screen, stem cell growth factor project, biochemical, small-molecule microarray, fluorescence 635/667 (AID 1086); conditions: higher = more signal;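 further: score merges 667 nm fluorescence with signal-to-noise of each printed compound spot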
# [10] = binders of probe aHhip on microarray, primary screen, stem cell growth factor project, biochemical, small-molecule microarray, fluorescence 635/667 (AID 1087); conditions: higher = more signal;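 further: score merges spot fluorescence at 667nm with spot signal to noise ratio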
# [11] = test system: PRMT1 (protein arginine N-methyltransferase 1); assay: PRMT1 binders on small-molecule microarrays, primary screen, biochemical, small-molecule microarray, 635 nm fluorescence (AID 1088); conditions: small-molecule microarray binding, higher = more signal;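 further: binding of Prmt1 protein to compounds spotted on small-molecule microarray slides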
# [12] = yeast growth modulation, basal conditions, primary screen, YJM789 clinical isolate, OD600, 24 h (AID 1089);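 further: growth of clinical yeast isolate S. cerevisiae YJM 789 seeded 1000 cells per well; test concentration not given here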; conditions: S. cerevisiae YJM789 growth, higher = more signal, called active from +8 up or from −8 down
# [13] = fission yeast growth modulation, primary screen, strain 972, OD600, 24 h, no modulator (AID 1090);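 further: basal condition with compound alone and no growth modifier present; test concentration not given here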; conditions: S. pombe 972 growth, higher = more signal, called active from +8 up or from −8 down
# [14] = S. cerevisiae growth modulation with rapamycin, primary screen, strain BY4716, OD600, 96 h (AID 1091); conditions: higher = more signal, called active from +8 up or from −8 down; further: test concentration not given here
# [15] = target: Torsin-1A-interacting protein 2 (Homo sapiens) (UniProt Q8NFQ8); assay: LULL1 binders on small-molecule microarray, primary screen, cell lysate, human LULL1 lysate, 635/667 nm fluorescence (AID 1092); conditions: hLULL1 lysate binding, 635 nm fluorescence, higher = more signal;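 further: probe is lysate of COS7 cells overexpressing human LULL1; score merges per-feature 667 nm fluorescence with signal-to-noise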
# [16] = E. coli growth modulation, two-sided OD650, primary screen, E. coli filamentation project, strain DRC41, 24 h (AID 1093); conditions: OD650, 24 h, higher = more signal, called active from +8 up or from −8 down;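 further: MC1000 strain lacking acrAB efflux and sulA so SOS filamentation is blocked; test concentration not given here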
# [17] = small-molecule microarray binders of probe aLefty2, primary screen, biochemical, biotinylated probe, 635/667 nm fluorescence (AID 1094); conditions: higher = more signal;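 further: score merges spot fluorescence near 667 nm with spot signal-to-noise ratio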
# [18] = test system: Noggin (protein binding on small-molecule microarray); assay: Noggin binders on small-molecule microarray, primary screen, biochemical, 635/667 nm fluorescence (AID 1095); conditions: 635 nm fluorescence, higher = more signal;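 further: score merges 667 nm feature fluorescence with signal to noise over triplicate slides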
# [19] = target: Neurogenic locus notch homolog protein 3 (Homo sapiens) (UniProt Q9UM47); assay: NOTCH3 binders on small-molecule microarray, primary screen, biochemical, 635/667 nm fluorescence (AID 1096); conditions: NOTCH3 binding, 635 nm fluorescence, higher = more signal
# [20] = small-molecule microarray binders of probe aEGFR, primary screen, biochemical, biotinylated probe, 635/667 nm fluorescence (AID 1097); conditions: higher = more signal;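 further: probe is a biotinylated anti-EGFR antibody binding compounds printed on slides; score combines fluorescence near 667 nm and signal to noise of each spot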
# Torsin-1A-interacting protein 2 (Homo sapiens), sequence (Q8NFQ8 whole entry, looked up): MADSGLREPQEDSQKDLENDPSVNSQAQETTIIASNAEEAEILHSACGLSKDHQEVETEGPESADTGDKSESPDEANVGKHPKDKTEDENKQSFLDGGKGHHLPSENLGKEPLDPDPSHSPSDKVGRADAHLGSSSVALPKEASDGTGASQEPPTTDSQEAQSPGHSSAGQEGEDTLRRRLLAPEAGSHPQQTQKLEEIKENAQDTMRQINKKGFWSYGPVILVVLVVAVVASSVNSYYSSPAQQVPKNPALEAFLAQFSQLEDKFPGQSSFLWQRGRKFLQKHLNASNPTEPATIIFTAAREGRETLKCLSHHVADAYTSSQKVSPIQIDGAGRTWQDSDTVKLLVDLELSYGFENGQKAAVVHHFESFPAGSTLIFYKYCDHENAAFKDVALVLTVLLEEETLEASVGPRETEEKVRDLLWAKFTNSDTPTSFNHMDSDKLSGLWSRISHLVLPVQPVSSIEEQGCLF
# Pro-neuregulin-1, membrane-bound isoform (Homo sapiens), sequence (Q02297 whole entry, looked up, the tested form may be a part, canonical isoform): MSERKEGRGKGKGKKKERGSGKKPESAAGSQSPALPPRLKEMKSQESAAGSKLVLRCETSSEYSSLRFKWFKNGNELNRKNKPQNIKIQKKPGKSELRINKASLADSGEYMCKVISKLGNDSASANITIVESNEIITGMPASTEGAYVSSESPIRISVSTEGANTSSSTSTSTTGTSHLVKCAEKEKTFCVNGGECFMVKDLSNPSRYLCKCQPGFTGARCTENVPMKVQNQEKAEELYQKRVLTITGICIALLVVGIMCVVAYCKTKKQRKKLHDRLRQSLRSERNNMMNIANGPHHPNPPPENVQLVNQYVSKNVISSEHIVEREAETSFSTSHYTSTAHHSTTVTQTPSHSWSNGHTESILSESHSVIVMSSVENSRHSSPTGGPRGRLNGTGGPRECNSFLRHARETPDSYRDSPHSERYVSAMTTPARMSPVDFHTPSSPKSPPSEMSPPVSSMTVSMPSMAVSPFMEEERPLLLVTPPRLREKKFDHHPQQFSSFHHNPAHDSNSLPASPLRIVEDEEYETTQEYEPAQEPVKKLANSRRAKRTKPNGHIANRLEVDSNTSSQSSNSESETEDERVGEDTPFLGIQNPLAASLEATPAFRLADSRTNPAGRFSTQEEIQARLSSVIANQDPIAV
# Neurogenic locus notch homolog protein 2 (Homo sapiens), sequence (Q04721 whole entry, looked up, canonical isoform): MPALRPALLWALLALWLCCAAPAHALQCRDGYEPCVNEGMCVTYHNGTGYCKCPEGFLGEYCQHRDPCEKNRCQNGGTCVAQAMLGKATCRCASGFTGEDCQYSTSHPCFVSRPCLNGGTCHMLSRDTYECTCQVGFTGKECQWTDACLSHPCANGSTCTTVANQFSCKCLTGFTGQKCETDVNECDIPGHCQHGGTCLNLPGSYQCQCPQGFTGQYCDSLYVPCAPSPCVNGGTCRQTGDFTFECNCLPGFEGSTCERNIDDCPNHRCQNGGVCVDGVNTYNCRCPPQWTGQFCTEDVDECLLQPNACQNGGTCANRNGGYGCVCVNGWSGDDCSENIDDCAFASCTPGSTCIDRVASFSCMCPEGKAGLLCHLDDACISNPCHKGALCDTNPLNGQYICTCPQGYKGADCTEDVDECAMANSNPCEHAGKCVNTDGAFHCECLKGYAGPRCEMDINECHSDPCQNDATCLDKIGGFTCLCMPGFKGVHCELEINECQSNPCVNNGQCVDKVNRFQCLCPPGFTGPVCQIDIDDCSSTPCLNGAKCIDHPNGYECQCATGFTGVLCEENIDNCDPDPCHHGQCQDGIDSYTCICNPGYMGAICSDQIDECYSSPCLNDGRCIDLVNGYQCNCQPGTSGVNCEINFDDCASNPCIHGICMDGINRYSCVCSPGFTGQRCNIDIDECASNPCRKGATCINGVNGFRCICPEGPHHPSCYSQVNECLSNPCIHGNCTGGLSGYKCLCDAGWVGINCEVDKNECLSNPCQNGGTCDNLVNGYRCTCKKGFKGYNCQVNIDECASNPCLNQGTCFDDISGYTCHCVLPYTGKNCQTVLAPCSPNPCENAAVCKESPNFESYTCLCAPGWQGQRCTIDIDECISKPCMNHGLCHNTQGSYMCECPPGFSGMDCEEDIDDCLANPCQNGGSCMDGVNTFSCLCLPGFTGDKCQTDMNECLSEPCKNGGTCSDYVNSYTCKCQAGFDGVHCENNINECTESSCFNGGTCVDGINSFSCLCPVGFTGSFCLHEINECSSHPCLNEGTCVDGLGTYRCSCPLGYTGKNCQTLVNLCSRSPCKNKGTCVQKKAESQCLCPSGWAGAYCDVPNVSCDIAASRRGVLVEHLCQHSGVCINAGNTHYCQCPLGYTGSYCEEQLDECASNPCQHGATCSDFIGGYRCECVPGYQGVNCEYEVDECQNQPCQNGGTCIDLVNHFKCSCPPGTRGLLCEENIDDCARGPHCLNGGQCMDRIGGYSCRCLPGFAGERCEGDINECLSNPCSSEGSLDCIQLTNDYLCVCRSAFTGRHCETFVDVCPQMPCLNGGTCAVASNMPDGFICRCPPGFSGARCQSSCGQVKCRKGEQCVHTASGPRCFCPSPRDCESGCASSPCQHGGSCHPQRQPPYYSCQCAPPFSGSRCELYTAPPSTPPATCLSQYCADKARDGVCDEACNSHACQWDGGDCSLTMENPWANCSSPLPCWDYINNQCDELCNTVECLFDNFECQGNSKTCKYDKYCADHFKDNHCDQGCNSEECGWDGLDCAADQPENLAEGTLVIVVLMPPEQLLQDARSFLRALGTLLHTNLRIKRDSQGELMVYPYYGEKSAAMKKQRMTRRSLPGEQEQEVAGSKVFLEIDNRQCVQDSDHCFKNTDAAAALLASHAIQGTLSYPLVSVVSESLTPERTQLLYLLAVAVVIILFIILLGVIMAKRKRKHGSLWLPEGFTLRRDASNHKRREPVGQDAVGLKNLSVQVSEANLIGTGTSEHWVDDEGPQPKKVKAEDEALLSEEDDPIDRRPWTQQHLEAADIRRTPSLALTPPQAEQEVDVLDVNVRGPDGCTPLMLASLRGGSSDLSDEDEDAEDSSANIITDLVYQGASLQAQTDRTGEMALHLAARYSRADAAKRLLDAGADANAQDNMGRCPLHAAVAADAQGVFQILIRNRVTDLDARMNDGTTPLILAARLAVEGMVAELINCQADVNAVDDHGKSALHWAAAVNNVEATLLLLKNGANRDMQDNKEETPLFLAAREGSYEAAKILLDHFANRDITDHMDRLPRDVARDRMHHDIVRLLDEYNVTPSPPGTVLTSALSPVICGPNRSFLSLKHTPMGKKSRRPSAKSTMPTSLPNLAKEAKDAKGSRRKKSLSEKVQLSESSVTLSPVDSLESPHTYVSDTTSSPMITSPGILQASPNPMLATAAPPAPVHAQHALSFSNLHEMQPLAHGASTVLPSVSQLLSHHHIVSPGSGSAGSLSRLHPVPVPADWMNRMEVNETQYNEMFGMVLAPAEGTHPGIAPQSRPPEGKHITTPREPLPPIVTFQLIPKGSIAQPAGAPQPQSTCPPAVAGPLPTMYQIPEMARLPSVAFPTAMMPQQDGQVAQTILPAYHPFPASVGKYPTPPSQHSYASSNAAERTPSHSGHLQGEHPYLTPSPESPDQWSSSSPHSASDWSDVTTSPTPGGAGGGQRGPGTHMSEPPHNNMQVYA
smiles,measurement,setting,value
COCCOC(=O)N1C(=O)[C@@]2(c3cc(C#CC4=CCCCC4)ccc31)[C@H](C(=O)N1CCc3cc(OC)c(OC)cc3C1)[C@H]1C(=O)O[C@H](c3ccccc3)[C@H](c3ccccc3)N1[C@@H]2c1ccccc1OCCO,composite z-score,[1],0.243
same,composite z-score,[2],0.0781
same,composite z-score,[3],-0.0867
same,composite z-score,[4],-0.205
same,composite z-score,[5],0.138
same,composite z-score,[6],-0.442
same,composite z-score,[7],1.06
same,z-score,[8],0.801 (inactive)
same,composite z-score,[9],0.186
same,composite z-score,[10],-0.0645
same,composite z-score,[11],1.01
same,z-score,[12],1.51 (inactive)
same,z-score,[13],1.35 (inactive)
same,z-score,[14],2.78 (inactive)
same,composite z-score,[15],1.97
same,z-score,[16],0.982 (inactive)
same,composite z-score,[17],0.0906
same,composite z-score,[18],1.16
same,composite z-score,[19],1.09
same,composite z-score,[20],0.0238
COC(=O)[C@@]1(Cc2ccccc2)[C@H]2c3cc(C(=O)N(C)C)n(Cc4cc(C)n(C)n4)c3C[C@H]2CN1C(=O)c1ccccc1,composite z-score,[1],0.512
same,composite z-score,[2],0.403
same,composite z-score,[3],-0.221
same,composite z-score,[4],-0.0117
same,composite z-score,[5],1.69
same,composite z-score,[6],1.51
same,composite z-score,[7],1.27
same,z-score,[8],0.0005 (inactive)
same,composite z-score,[9],1.51
same,composite z-score,[10],0.628
same,composite z-score,[11],0.0423
same,z-score,[12],-0.571 (inactive)
same,z-score,[13],-0.528 (inactive)
same,z-score,[14],-0.649 (inactive)
same,composite z-score,[15],3.96
same,z-score,[16],-0.564 (inactive)
same,composite z-score,[17],0.0382
same,composite z-score,[18],-0.127
same,composite z-score,[19],0.809
same,composite z-score,[20],0.238
Cc1cc(C)c(C(O)C2C=CC3C(=O)N(C)C(=O)C3N2Nc2ccccc2)c(C)c1 (stereo not given),composite z-score,[1],1.19
same,composite z-score,[2],0.732
same,composite z-score,[3],0.462
same,composite z-score,[4],0.93
same,composite z-score,[5],1.64
same,composite z-score,[6],1.26
same,composite z-score,[7],1.27
same,z-score,[8],0.016 (inactive)
same,composite z-score,[9],2.01
same,composite z-score,[10],0.872
same,composite z-score,[11],0.378
same,z-score,[12],-0.304 (inactive)
same,z-score,[13],0.569 (inactive)
same,z-score,[14],-0.448 (inactive)
same,composite z-score,[15],2.41
same,z-score,[16],-1.32 (inactive)
same,composite z-score,[17],1.24
same,composite z-score,[18],0.0355
same,composite z-score,[19],0.533
same,composite z-score,[20],0.907
CN1C(=O)C2C(C1=O)C1C=C(CCCO)C2C(c2cccs2)N1C (stereo not given),composite z-score,[1],-0.855
same,composite z-score,[2],1.65
same,composite z-score,[3],-0.2
same,composite z-score,[4],0.524
same,composite z-score,[5],-0.508
same,composite z-score,[6],0.822
same,composite z-score,[7],1.19
same,z-score,[8],0.22 (inactive)
same,composite z-score,[9],-0.225
same,composite z-score,[10],-0.579
same,composite z-score,[11],-0.214
same,z-score,[12],-0.68 (inactive)
same,z-score,[13],-0.149 (inactive)
same,z-score,[14],-0.113 (inactive)
same,composite z-score,[15],2.69
same,z-score,[16],0.729 (inactive)
same,composite z-score,[17],-0.384
same,composite z-score,[18],-0.4
same,composite z-score,[19],-0.553
same,composite z-score,[20],-0.385
CCCCCCc1nc(CCCc2cc3c(c(CCCCCC)n2)[Si](C(C)C)(C(C)C)OC3)cc2c1[Si](C(C)C)(C(C)C)OC2,composite z-score,[1],-0.0039
same,composite z-score,[2],0.0271
same,composite z-score,[3],-0.149
same,composite z-score,[4],-0.408
same,composite z-score,[5],-0.955
same,composite z-score,[6],-0.247
same,composite z-score,[7],-0.774
same,z-score,[8],0.521 (inactive)
same,composite z-score,[9],-0.344
same,composite z-score,[10],0.0274
same,composite z-score,[11],-0.41
same,z-score,[12],-0.506 (inactive)
same,z-score,[13],-2.38 (inactive)
same,z-score,[14],0.256 (inactive)
same,composite z-score,[15],-0.134
same,z-score,[16],-0.3 (inactive)
same,composite z-score,[17],-0.208
same,composite z-score,[18],0.257
same,composite z-score,[19],-0.58
same,composite z-score,[20],-0.287
O=C1O[C@H](c2ccccc2)[C@H](c2ccccc2)N2[C@H]1[C@@H](C(=O)NC[C@H](O)c1ccccc1)[C@]1(C(=O)Nc3ccc(C#CCCO)cc31)[C@H]2c1ccc(O)cc1,composite z-score,[1],0.326
same,composite z-score,[2],-0.543
same,composite z-score,[3],-0.103
same,composite z-score,[4],-0.465
same,composite z-score,[5],-0.42
same,composite z-score,[6],0.0538
same,composite z-score,[7],-0.51
same,z-score,[8],0.08 (inactive)
same,composite z-score,[9],-0.445
same,composite z-score,[10],0.245
same,composite z-score,[11],-0.0718
same,z-score,[12],-0.383 (inactive)
same,z-score,[13],-0.0869 (inactive)
same,z-score,[14],0.105 (inactive)
same,composite z-score,[15],-0.217
same,z-score,[16],0.092 (inactive)
same,composite z-score,[17],0.0249
same,composite z-score,[18],-0.984
same,composite z-score,[19],-0.415
same,composite z-score,[20],-0.194
COC(=O)[C@@]1(Cc2ccccc2)[C@H]2c3cc(C(=O)N(C)C)n(Cc4c(-c5ccccc5)noc4C)c3C[C@H]2CN1C(=O)c1ccccc1,composite z-score,[1],0.948
same,composite z-score,[2],-0.287
same,composite z-score,[3],0.308
same,composite z-score,[4],0.346
same,composite z-score,[5],1.66
same,composite z-score,[6],1.81
same,composite z-score,[7],1.24
same,z-score,[8],1.6 (inactive)
same,composite z-score,[9],1.41
same,composite z-score,[10],0.162
same,composite z-score,[11],-0.248
same,z-score,[12],0.315 (inactive)
same,z-score,[13],0.555 (inactive)
same,z-score,[14],2.84 (inactive)
same,composite z-score,[15],2.7
same,z-score,[16],-1.07 (inactive)
same,composite z-score,[17],0.531
same,composite z-score,[18],-0.452
same,composite z-score,[19],0.303
same,composite z-score,[20],0.235
C[C@]1(C(=O)NCc2ccccc2)c2ccccc2C(=O)N(Cc2ccc(OC(F)(F)F)cc2)[C@H]1c1ccc(CO)cc1,composite z-score,[1],0.161
same,composite z-score,[2],1.14
same,composite z-score,[3],-0.0507
same,composite z-score,[4],-0.0562
same,composite z-score,[5],-0.323
same,composite z-score,[6],0.349
same,composite z-score,[7],0.711
same,z-score,[8],-4.27 (inactive)
same,composite z-score,[9],-0.409
same,composite z-score,[10],-0.431
same,composite z-score,[11],-0.0073
same,z-score,[12],-0.913 (inactive)
same,z-score,[13],-0.935 (inactive)
same,z-score,[14],-0.67 (inactive)
same,composite z-score,[15],2.06
same,z-score,[16],1.36 (inactive)
same,composite z-score,[17],-0.0719
same,composite z-score,[18],0.0824
same,composite z-score,[19],-0.184
same,composite z-score,[20],-0.0689
COCCOC(=O)N1C(=O)[C@@]2(c3cc(C#CCCO)ccc31)[C@H](c1ccc(O)cc1)N1[C@H](c3ccccc3)[C@H](c3ccccc3)OC(=O)[C@H]1[C@@H]2C(N)=O,composite z-score,[1],1.04
same,composite z-score,[2],0.751
same,composite z-score,[3],-0.0173
same,composite z-score,[4],0.203
same,composite z-score,[5],-0.982
same,composite z-score,[6],1.08
same,composite z-score,[7],1.42
same,z-score,[8],-0.966 (inactive)
same,composite z-score,[9],0.102
same,composite z-score,[10],0.113
same,composite z-score,[11],1.14
same,z-score,[12],0.253 (inactive)
same,z-score,[13],0.479 (inactive)
same,z-score,[14],0.418 (inactive)
same,composite z-score,[15],1.51
same,z-score,[16],-0.834 (inactive)
same,composite z-score,[17],0.0002
same,composite z-score,[18],-0.243
same,composite z-score,[19],0.213
same,composite z-score,[20],-0.178
COCCOC(=O)N1C(=O)[C@@]2(c3cc(C#CC4=CCCCC4)ccc31)[C@H](C(=O)NC[C@H](O)c1ccccc1)[C@H]1C(=O)O[C@H](c3ccccc3)[C@H](c3ccccc3)N1[C@@H]2c1ccc(O)cc1,composite z-score,[1],-0.377
same,composite z-score,[2],0.189
same,composite z-score,[3],-0.105
same,composite z-score,[4],0.797
same,composite z-score,[5],1.23
same,composite z-score,[6],0.996
same,composite z-score,[7],1.19
same,z-score,[8],0.591 (inactive)
same,composite z-score,[9],0.353
same,composite z-score,[10],-0.0296
same,composite z-score,[11],1.54
same,z-score,[12],1 (inactive)
same,z-score,[13],0.0198 (inactive)
same,z-score,[14],1.83 (inactive)
same,composite z-score,[15],2.08
same,z-score,[16],2.13 (inactive)
same,composite z-score,[17],0.0723
same,composite z-score,[18],0.829
same,composite z-score,[19],1.06
same,composite z-score,[20],0.0937
